Results on 15 compounds are retold here after ChEMBL document CHEMBL3433997, “St. Jude Leishmania screening dataset” (2016).

Chain of Solute carrier family 2, facilitated glucose transporter member 1 (Homo sapiens) (P11166 whole entry): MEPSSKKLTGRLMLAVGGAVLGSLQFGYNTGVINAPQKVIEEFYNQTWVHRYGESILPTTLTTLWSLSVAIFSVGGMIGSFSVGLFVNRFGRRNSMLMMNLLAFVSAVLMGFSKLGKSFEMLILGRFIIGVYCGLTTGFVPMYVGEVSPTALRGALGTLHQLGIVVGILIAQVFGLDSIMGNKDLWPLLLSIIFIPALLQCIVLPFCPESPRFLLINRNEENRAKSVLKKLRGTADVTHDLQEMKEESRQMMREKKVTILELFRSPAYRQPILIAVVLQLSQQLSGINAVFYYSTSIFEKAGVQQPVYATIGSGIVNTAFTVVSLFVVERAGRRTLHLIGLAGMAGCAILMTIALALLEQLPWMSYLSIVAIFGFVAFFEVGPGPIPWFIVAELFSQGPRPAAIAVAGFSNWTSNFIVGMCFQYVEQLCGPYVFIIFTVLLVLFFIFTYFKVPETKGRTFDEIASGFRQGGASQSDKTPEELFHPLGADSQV

This assay addresses Solute carrier family 2, facilitated glucose transporter member 1 (Homo sapiens) (UniProt P11166). Put plainly: ST_JUDE_LEISH: Cytotoxicity at 2uM final concentration against transgenic Leishmania Mexicana promastigotes LmGLUT1 that are glucose transport deficient and complemented with the human glucose transporter GLUT1. Activity is measured by DNA content using SYBR green in vitro. Type of assay: functional.
`COc1ccc(-c2ncnc(C(F)(F)F)c2-c2ccc(Cl)cc2)c(O)c1`: the inhibition – broadly, the drop in the measured response relative to a control, in per cent – is 3.19%.
The value for `CCc1ccc(S(=O)(=O)Nc2ccc(CCN3CCC(N4CCCCC4)CC3)cc2)cc1` was 13.9%.
Next, `CCCc1cc(OC)c(CC2c3cc(O)c(Cl)cc3C(c3ccccc3)CN2C)cc1OC` (stereo not given): 7.84%; `O=C(Nc1ccc(-c2nc3ccccc3[nH]2)cc1)c1ccc(S(=O)(=O)N2CCCCCC2)cc1`: 1.06%.
In the case of `COc1ccc(Nc2nccc(N3CCC(NC(=O)C(C)c4ccc(Cl)cc4)CC3)n2)cc1` (stereo not given), the inhibition turned out to be 0.43%.
With `CCCCCCn1c(Sc2ccc(C#N)c([N+](=O)[O-])c2)nnc1-c1cc(OC)cc(OC)c1`, the inhibition was determined as 5.8%.
`CCCCN1C(=N)NC(c2ccccc2)(c2ccccc2)C1=O`: the inhibition is 5.12%.
The value for `Cc1[nH]c(C)c(-c2ccc(-c3cc(C(F)(F)F)cc(C(F)(F)F)c3)nc2)c(=O)c1Br` was 4.9%.
The value for `O=C(Nc1cc(Cl)c(Cl)cc1NC(=O)c1cccc(-c2ccccc2)c1O)c1cccc(-c2ccccc2)c1O` was 5.1%; that for `COc1cc(Cc2cnc(N)nc2N)c2ccsc2c1OC` was 4.16%.
Take `COc1ccccc1OCCN(CC(O)COc1cccc2[nH]c3ccccc3c12)CC(O)COc1cccc2[nH]c3ccccc3c12` (stereo not given): the inhibition came out at 3.01%.
Next, `CC(C)NCc1ccc(-c2ccc(-c3nc4cc(C(F)(F)F)ccc4[nH]3)s2)cc1`: 19.5%.
In the case of `O=[N+]([O-])c1nc(Br)n(Cc2ccc(Cl)cc2)n1`, the inhibition came out at 3.1%.
For `CC(C)(C)c1ccc(S(=O)(=O)Nc2ccccc2N2CCOCC2)cc1`, the inhibition amounted to 6.54%.
For `Cc1nc(O)c2c(ccc3ccc(CN(C)c4ccc(C(=O)N[C@@H](CCC(=O)O)C(=O)O)cc4)cc32)n1`, the inhibition was -1.5%.
